# Results from publication PMC7862700, “An all-to-all approach to the identification of sequence-specific readers for epigenetic DNA modifications on cytosine”.
# Experiments:
# Test in all cases: DAPPL (digital affinity profiling via proximity ligation, sequencing); 10 mM Tris-HCl pH 7.5, 50 mM NaCl, 1 mM DTT, 4% glycerol, room temperature, 30 min; GST-TFs on glutathione beads, 16-mer random dsDNA library, 0.1% formaldehyde crosslink after washing; high values mean tight binding
# [1] = target: T1, FLI1 (Homo sapiens, UniProt Q01543 1-452); conditions: protein: recombinant; tags: N-terminal GST; dsDNA, one strand shown
# T1 sequence: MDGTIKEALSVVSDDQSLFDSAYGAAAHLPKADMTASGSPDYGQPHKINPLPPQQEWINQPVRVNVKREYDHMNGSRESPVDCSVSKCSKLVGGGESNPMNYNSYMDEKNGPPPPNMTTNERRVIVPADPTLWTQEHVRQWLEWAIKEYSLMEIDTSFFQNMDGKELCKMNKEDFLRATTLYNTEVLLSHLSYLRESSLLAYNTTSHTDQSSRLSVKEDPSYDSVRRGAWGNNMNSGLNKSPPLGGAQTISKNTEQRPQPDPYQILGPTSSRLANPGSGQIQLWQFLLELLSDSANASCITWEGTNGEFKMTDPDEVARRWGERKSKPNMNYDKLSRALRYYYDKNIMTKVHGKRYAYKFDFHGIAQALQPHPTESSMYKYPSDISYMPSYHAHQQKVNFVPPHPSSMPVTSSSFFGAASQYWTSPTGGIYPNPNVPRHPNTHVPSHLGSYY
# Summary of the method: (§1)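 In yeast, human transcription factors were expressed with a GST fusion, then pulled down on glutathione beads and given DNA barcodes. Pooled with a tag-only sample, they were exposed to 200 nmole of a 16-mer random double-stranded DNA library (Tris/NaCl/DTT/glycerol buffer, room temperature, 30 min), washed, crosslinked with 0.1% formaldehyde, proximity-ligated using BsaI/T4 ligase for 1 h at 37 °C, PCR-amplified and read on an Illumina NextSeq500. Each hexamer's frequency of reads for a factor, divided by the matching frequency for the tag-only sample, gives the binding signal.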
# [2] = target: T2, ELK1 (Homo sapiens, UniProt P19419 1-428); conditions: protein: recombinant; tags: N-terminal GST; dsDNA, one strand shown
# T2 sequence: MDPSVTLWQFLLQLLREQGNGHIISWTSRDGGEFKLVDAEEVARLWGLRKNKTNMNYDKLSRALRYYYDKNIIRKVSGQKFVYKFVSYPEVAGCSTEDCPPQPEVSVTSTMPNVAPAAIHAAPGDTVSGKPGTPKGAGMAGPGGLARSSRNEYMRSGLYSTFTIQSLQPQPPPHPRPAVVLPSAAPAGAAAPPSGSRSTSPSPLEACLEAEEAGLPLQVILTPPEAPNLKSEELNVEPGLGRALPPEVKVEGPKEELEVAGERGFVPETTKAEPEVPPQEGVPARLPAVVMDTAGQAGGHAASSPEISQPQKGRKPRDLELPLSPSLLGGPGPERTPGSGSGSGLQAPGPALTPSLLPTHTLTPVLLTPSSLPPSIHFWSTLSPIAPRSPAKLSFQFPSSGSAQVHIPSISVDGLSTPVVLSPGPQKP
# Summary of the method: as §1
# [3] = target: T3, GABPA (Homo sapiens, UniProt Q06546 1-454); conditions: protein: recombinant; tags: N-terminal GST; dsDNA, one strand shown
# T3 sequence: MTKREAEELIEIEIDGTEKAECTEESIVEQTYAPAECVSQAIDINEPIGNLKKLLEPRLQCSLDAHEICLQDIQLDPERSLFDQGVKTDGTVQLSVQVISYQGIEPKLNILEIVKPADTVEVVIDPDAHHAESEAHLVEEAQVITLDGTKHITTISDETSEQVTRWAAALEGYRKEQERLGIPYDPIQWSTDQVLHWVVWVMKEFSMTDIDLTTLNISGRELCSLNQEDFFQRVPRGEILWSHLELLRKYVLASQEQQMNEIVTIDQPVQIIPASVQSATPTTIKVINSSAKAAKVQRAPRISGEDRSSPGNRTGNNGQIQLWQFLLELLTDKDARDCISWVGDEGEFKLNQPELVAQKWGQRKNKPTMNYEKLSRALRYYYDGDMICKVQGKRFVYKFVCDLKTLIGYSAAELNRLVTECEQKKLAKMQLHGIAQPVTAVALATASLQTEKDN
# Summary of the method: as §1
# [4] = target: T4, ERG (Homo sapiens, UniProt P11308 1-479); conditions: protein: recombinant; tags: N-terminal GST; dsDNA, one strand shown
# T4 sequence: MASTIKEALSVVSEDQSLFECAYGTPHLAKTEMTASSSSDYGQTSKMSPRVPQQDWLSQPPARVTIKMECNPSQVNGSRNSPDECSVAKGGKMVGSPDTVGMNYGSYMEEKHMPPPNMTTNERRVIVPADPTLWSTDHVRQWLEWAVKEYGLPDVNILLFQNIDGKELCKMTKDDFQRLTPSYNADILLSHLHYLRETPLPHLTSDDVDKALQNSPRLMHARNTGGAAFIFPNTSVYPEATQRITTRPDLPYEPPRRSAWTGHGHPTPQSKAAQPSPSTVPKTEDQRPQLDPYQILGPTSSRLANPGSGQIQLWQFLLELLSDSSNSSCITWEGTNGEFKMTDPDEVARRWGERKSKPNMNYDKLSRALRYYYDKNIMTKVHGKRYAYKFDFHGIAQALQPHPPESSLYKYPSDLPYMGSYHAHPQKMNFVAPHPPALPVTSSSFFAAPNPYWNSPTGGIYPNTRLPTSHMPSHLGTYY
# Summary of the method: as §1
# [5] = target: ELF1 (Homo sapiens, UniProt P32519 1-619); conditions: protein: recombinant; tags: N-terminal GST; dsDNA, one strand shown
# Sequence of ELF1 (P32519 whole entry): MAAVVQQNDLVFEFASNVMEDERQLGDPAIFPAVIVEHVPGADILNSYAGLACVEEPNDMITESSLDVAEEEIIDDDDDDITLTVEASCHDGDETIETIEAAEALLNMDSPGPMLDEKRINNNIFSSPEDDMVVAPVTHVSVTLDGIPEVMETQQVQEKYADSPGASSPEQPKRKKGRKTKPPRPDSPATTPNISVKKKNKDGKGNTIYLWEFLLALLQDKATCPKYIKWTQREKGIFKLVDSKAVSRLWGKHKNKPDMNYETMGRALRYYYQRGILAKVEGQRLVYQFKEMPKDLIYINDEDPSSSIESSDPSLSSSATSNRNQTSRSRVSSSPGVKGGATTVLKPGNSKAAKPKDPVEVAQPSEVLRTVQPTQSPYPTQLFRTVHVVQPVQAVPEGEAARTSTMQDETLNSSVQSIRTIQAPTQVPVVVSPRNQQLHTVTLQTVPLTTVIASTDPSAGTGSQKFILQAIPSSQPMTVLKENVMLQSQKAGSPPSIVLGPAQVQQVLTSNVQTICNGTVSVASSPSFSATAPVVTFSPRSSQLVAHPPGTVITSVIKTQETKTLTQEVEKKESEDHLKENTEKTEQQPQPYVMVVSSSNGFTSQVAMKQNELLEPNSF
# Summary of the method: as §1
# [6] = target: T5, EHF (Homo sapiens, UniProt Q9NZC4 1-300); conditions: protein: recombinant; tags: N-terminal GST; dsDNA, one strand shown
# T5 sequence: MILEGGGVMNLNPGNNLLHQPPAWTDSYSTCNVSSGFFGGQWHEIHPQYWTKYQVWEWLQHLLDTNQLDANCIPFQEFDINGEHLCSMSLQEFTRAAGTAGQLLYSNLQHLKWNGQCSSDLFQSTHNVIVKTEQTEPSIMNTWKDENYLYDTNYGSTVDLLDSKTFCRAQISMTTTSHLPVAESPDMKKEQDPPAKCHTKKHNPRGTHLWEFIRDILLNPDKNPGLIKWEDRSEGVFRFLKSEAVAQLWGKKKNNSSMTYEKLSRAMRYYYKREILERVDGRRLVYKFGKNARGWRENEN
# Summary of the method: as §1
# [7] = target: SPI1 (Homo sapiens, UniProt P17947 1-270); conditions: protein: recombinant; tags: N-terminal GST; dsDNA, one strand shown
# Summary of the method: as §1
# [8] = target: SPIB (Homo sapiens, UniProt Q01892 1-262); conditions: protein: recombinant; tags: N-terminal GST; dsDNA, one strand shown
# Sequence of SPIB (Q01892 whole entry): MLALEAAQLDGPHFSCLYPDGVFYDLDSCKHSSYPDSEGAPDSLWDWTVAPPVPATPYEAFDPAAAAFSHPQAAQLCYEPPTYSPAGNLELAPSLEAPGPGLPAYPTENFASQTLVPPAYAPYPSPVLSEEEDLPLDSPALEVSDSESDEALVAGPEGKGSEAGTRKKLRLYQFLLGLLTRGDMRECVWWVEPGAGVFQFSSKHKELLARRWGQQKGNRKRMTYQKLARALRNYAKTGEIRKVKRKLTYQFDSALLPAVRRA
# Summary of the method: as §1
# [9] = target: T6, ELK3 (Homo sapiens, UniProt P41970 1-407); conditions: protein: recombinant; tags: N-terminal GST; dsDNA, one strand shown
# T6 sequence: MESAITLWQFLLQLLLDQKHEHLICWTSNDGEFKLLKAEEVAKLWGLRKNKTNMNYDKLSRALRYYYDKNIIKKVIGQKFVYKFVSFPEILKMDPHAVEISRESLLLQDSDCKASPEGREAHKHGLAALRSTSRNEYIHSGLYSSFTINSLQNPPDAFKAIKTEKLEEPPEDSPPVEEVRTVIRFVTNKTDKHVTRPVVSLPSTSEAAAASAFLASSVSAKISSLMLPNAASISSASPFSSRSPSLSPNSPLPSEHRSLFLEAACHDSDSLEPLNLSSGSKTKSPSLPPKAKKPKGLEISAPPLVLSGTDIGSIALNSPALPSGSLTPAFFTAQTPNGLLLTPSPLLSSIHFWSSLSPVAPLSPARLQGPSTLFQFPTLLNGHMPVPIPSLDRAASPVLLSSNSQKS
# Summary of the method: as §1
# [10] = target: T7, FEV (Homo sapiens, UniProt Q99581 1-238); conditions: protein: recombinant; tags: N-terminal GST; dsDNA, one strand shown
# T7 sequence: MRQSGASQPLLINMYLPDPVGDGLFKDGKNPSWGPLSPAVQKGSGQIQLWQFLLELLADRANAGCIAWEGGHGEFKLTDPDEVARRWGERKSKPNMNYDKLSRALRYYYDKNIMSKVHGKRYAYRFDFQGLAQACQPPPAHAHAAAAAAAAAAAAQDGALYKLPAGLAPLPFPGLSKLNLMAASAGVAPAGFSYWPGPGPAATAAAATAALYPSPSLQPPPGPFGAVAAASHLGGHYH
# Summary of the method: as §1
# [11] = target: ETV5 (Homo sapiens, UniProt P41161 1-510); conditions: protein: recombinant; tags: N-terminal GST; dsDNA, one strand shown
# Sequence of ETV5 (P41161 whole entry): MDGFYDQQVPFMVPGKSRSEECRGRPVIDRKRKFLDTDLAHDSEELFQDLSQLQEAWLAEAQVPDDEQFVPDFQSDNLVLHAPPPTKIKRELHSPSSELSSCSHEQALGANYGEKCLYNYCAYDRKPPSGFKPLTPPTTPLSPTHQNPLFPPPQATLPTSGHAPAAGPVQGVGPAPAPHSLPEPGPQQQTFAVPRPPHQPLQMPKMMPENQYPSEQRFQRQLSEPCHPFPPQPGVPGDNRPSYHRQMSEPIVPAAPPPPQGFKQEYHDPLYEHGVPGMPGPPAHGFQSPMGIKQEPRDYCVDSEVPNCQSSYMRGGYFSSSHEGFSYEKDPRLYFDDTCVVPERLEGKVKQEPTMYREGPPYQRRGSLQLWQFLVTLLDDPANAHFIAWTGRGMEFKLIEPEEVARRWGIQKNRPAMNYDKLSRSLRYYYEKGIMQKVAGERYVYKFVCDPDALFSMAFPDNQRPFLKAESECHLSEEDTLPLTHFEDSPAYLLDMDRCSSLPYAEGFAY
# Summary of the method: as §1
# [12] = target: HSF1 (Homo sapiens, UniProt Q00613 1-529); conditions: protein: recombinant; tags: N-terminal GST; chain copies: 3; dsDNA, one strand shown
# Sequence of HSF1 (Q00613 whole entry): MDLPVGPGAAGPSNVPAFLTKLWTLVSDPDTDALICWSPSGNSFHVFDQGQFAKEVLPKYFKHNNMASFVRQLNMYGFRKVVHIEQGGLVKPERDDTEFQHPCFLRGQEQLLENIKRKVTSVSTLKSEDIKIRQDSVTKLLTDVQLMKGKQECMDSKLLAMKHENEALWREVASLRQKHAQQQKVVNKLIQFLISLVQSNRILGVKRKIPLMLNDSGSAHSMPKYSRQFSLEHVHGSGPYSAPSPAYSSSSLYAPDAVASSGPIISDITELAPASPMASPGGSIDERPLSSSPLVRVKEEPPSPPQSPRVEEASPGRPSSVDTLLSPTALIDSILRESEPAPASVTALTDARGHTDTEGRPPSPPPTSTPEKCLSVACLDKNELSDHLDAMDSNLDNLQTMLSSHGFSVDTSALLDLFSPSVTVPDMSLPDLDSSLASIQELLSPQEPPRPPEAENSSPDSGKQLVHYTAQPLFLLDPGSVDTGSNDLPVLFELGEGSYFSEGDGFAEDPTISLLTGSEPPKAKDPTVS
# Summary of the method: as §1
# [13] = target: T8, SPIC (Homo sapiens, UniProt Q8N5J4 1-248); conditions: protein: recombinant; tags: N-terminal GST; dsDNA, one strand shown
# T8 sequence: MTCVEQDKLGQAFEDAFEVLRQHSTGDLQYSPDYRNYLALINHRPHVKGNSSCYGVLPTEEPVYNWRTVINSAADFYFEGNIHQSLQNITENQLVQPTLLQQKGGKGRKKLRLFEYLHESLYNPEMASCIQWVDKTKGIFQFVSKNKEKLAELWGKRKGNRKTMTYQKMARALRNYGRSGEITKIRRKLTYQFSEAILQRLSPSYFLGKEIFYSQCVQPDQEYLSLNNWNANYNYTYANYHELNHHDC
# Summary of the method: as §1
# [14] = target: ELF4 (Homo sapiens, UniProt Q99607 1-663); conditions: protein: recombinant; tags: N-terminal GST; dsDNA, one strand shown
# Sequence of ELF4 (Q99607 whole entry): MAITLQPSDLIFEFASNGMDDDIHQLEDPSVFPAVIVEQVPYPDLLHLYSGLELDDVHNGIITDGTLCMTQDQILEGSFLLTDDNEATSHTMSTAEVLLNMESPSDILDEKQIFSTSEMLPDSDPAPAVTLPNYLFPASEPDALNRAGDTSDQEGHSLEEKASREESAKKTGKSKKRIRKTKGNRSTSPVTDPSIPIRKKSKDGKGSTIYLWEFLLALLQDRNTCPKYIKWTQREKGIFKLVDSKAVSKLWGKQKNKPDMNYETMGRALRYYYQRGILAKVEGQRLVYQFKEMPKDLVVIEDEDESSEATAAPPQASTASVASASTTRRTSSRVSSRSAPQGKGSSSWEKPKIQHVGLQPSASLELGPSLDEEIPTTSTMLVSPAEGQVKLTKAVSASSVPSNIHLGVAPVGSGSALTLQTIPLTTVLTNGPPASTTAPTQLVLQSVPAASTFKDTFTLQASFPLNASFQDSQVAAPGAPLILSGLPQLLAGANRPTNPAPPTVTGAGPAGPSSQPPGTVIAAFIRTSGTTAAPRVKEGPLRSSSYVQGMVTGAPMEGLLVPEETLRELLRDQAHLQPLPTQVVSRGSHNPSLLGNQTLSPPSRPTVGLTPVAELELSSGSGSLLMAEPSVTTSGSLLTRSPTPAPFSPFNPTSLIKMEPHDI
# Summary of the method: as §1
# [15] = target: T9, ELK4 (Homo sapiens, UniProt P28324-2 1-405); conditions: protein: recombinant; tags: N-terminal GST; dsDNA, one strand shown
# T9 sequence: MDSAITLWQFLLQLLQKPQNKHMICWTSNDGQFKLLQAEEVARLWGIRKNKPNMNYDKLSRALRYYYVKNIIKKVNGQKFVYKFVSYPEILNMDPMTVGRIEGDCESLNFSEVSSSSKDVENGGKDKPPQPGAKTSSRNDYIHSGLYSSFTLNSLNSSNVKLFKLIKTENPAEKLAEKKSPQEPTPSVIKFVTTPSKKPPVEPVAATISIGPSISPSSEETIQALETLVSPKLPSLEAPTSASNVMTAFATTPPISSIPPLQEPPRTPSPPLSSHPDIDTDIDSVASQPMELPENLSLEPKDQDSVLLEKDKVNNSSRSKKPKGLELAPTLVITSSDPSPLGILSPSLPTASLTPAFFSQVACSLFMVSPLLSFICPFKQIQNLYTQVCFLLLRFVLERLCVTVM
# Summary of the method: as §1
# [16] = target: T10, ETV2 (Homo sapiens, UniProt O00321 1-342); conditions: protein: recombinant; tags: N-terminal GST; dsDNA, one strand shown
# T10 sequence: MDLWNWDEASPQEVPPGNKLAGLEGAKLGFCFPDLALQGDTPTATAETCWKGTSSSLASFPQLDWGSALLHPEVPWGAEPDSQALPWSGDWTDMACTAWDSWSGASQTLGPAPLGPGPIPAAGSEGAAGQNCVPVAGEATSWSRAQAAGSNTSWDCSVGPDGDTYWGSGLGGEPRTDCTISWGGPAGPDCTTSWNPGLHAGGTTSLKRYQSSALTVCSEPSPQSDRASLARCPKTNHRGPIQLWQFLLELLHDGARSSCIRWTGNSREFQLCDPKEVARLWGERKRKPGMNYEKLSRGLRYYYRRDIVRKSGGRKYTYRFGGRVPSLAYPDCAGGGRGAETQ
# Summary of the method: as §1
# [17] = target: T11, ELF3 (Homo sapiens, UniProt P78545 1-371); conditions: protein: recombinant; tags: N-terminal GST; dsDNA, one strand shown
# T11 sequence: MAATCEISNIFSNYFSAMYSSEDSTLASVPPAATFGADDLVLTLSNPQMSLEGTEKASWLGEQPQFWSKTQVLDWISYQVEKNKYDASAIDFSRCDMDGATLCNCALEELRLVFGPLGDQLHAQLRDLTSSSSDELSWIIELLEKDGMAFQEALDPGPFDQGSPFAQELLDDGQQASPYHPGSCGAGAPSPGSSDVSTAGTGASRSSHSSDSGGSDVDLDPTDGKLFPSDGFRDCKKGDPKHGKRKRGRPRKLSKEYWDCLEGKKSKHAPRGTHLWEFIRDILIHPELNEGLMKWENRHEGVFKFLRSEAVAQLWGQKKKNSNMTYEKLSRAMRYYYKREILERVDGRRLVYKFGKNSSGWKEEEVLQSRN
# Summary of the method: as §1
# [18] = target: ETV1 (Homo sapiens, UniProt P50549 1-477); conditions: protein: recombinant; tags: N-terminal GST; dsDNA, one strand shown
# Sequence of ETV1 (P50549 whole entry): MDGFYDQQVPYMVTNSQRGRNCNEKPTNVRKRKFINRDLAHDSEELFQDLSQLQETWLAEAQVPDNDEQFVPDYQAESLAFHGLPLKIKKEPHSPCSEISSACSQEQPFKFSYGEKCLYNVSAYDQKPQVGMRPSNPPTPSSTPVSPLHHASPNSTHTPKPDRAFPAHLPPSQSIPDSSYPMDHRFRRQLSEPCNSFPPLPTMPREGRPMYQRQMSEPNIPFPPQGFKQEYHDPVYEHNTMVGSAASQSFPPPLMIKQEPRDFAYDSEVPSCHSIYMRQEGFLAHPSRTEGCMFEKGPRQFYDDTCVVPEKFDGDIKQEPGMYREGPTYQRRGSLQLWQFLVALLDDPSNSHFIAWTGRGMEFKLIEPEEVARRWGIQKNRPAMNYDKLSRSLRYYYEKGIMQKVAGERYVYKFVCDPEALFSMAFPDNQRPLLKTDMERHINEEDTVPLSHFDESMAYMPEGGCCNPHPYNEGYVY
# Summary of the method: as §1
sequence,measurement,setting,value
CTTGAC,binding signal,[1],"1.17 fold enrichment (6-mer frequency, TF over GST control)"
same,binding signal,[2],"1.3 fold enrichment (6-mer frequency, TF over GST control)"
same,binding signal,[3],"1.3 fold enrichment (6-mer frequency, TF over GST control)"
same,binding signal,[4],"1.2 fold enrichment (6-mer frequency, TF over GST control)"
same,binding signal,[5],"1.2 fold enrichment (6-mer frequency, TF over GST control)"
same,binding signal,[6],"1.14 fold enrichment (6-mer frequency, TF over GST control)"
same,binding signal,[7],"1.18 fold enrichment (6-mer frequency, TF over GST control)"
same,binding signal,[8],"1.19 fold enrichment (6-mer frequency, TF over GST control)"
same,binding signal,[9],"1.23 fold enrichment (6-mer frequency, TF over GST control)"
same,binding signal,[10],"1.18 fold enrichment (6-mer frequency, TF over GST control)"
same,binding signal,[11],"1.14 fold enrichment (6-mer frequency, TF over GST control)"
same,binding signal,[12],"1.02 fold enrichment (6-mer frequency, TF over GST control)"
same,binding signal,[13],"1.14 fold enrichment (6-mer frequency, TF over GST control)"
same,binding signal,[14],"1.27 fold enrichment (6-mer frequency, TF over GST control)"
same,binding signal,[15],"1.37 fold enrichment (6-mer frequency, TF over GST control)"
same,binding signal,[16],"1.33 fold enrichment (6-mer frequency, TF over GST control)"
same,binding signal,[17],"1.33 fold enrichment (6-mer frequency, TF over GST control)"
same,binding signal,[18],"1.33 fold enrichment (6-mer frequency, TF over GST control)"
